# Source: the supplement of paper PMC11732987, “Enantioselective OTUD7B fragment discovery through chemoproteomics screening and high-throughput optimisation” (Communications Chemistry, 2025)
# A number with no mark means an inactive call.
# Assays:
# Test in all cases: log2 ratio of Biotin-Ahx-Ub-VS probe labelling (fragment/DMSO); higher = less target engagement (more negative = stronger competition), active = hit call of the paper (q ≤ 0.05, log2 ratio ≤ -1)
# Conditions in all cases: compound concentration: 200 uM; treatment time: 3 h
# [1] = biological target: T1, OTUD6B (UniProt Q8N6M0)
# T1 sequence (whole entry): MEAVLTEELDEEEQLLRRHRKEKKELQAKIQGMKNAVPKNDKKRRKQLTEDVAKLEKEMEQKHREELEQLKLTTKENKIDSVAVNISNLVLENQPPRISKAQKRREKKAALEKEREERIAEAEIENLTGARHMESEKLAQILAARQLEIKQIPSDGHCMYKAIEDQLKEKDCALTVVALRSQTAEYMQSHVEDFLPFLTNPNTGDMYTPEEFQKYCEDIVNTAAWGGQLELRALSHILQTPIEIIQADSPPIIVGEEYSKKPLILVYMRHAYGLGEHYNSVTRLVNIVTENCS
# Summary of the method: (§1)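 Using Biotin-Ahx-Ub-VS at 0.5 µM final for 1 h, DUBs were labelled in HEK293T lysate (495 µg per sample) that had first been treated in triplicate with fragment at 200 µM or vehicle for 3 h. NeutrAvidin enrichment, LysC and trypsin digestion and diaPASEF LC-MS/MS followed. Spectronaut label-free quantities were global-median-normalised. Values are average log2 fragment/vehicle ratios by unpaired t-test, using proteins with ≥2 unique peptides.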
# [2] = biological target: T2, OTUD7B (UniProt Q6GQQ9)
# T2 sequence (whole entry): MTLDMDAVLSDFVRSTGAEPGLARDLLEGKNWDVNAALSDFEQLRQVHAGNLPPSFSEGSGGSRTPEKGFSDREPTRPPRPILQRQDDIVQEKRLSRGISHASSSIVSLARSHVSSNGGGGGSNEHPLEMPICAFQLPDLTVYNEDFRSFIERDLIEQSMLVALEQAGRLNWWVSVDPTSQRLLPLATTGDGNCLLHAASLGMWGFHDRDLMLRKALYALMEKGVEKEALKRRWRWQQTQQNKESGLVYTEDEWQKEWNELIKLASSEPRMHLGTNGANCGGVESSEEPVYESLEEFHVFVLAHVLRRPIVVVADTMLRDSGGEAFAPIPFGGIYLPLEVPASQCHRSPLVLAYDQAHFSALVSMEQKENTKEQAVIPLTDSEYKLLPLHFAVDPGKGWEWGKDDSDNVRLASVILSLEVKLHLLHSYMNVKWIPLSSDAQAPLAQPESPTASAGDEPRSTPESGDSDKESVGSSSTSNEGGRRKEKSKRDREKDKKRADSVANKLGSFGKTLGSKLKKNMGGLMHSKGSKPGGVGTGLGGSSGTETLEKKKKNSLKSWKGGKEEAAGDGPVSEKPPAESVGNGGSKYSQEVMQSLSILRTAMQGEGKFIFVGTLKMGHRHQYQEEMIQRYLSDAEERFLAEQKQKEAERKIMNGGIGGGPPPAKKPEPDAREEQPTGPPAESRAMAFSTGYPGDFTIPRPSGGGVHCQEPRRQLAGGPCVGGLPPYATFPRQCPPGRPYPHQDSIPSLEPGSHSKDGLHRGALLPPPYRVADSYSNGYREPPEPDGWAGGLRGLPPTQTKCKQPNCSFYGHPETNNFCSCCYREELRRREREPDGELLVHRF
# Summary of the method: as §1
# [3] = biological target: PRPF8 (UniProt Q6P2Q9)
# Summary of the method: as §1
# [4] = biological target: T3, PSMD7 (UniProt P51665)
# T3 sequence (whole entry): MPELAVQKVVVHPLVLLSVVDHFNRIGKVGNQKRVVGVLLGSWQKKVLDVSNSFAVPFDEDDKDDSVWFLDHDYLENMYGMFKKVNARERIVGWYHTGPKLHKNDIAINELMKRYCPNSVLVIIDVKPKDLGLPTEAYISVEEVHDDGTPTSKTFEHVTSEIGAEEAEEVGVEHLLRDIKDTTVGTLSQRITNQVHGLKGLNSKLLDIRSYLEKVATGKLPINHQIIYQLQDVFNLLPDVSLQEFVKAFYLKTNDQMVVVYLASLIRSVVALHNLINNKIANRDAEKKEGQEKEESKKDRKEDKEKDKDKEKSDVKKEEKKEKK
# Summary of the method: as §1
# [5] = biological target: UCHL1 (UniProt P09936)
# Summary of the method: as §1
# [6] = biological target: T4, UCHL3 (UniProt P15374)
# T4 sequence (whole entry): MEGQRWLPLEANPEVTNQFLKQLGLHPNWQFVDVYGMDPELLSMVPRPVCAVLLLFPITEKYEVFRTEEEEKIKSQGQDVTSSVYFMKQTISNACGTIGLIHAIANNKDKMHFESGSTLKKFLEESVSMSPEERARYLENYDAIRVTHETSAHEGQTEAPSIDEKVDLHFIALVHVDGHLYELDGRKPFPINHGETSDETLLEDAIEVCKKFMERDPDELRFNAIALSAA
# Summary of the method: as §1
# [7] = biological target: T5, UCHL5 (UniProt Q9Y5K5)
# T5 sequence (whole entry): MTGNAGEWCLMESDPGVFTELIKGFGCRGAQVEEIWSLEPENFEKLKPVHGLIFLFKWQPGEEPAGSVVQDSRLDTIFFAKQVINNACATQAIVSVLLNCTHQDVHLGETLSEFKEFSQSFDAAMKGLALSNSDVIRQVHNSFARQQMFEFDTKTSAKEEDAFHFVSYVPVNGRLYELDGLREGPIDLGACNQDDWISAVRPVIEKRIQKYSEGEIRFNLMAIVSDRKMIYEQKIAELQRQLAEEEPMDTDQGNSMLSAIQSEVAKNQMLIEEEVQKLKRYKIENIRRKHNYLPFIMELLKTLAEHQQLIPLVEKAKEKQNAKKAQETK
# Summary of the method: as §1
# [8] = biological target: USP10 (UniProt Q14694)
# Summary of the method: as §1
# [9] = biological target: T6, USP15 (UniProt Q9Y4E8)
# T6 sequence (whole entry): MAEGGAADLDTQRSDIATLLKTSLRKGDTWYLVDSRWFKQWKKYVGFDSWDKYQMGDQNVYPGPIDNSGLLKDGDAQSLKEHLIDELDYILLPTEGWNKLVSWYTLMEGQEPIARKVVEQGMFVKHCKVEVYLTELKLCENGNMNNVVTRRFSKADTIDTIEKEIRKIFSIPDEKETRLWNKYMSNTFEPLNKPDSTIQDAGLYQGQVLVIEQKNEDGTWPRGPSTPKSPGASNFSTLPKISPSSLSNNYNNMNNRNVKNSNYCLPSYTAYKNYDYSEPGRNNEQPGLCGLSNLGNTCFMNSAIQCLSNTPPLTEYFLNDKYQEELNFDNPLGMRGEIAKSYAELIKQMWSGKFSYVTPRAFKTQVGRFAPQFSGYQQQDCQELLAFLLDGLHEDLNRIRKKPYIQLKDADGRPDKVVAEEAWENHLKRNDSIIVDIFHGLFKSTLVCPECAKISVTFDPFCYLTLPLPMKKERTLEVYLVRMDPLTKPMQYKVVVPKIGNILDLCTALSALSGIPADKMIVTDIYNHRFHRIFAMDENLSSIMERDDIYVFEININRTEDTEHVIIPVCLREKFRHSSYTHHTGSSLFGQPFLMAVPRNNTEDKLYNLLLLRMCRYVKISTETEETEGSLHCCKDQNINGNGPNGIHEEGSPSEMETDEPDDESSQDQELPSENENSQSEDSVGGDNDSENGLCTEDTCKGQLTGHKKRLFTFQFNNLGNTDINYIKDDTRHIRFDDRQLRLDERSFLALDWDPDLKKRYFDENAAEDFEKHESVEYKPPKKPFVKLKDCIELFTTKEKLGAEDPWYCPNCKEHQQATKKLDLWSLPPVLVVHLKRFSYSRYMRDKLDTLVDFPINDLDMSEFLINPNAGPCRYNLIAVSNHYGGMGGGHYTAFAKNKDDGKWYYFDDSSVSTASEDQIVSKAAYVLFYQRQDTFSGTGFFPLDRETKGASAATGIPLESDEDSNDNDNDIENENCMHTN
# Summary of the method: as §1
# [10] = biological target: USP16 (UniProt Q9Y5T5)
# Summary of the method: as §1
# Sequence of USP16 (Q9Y5T5 whole entry, looked up): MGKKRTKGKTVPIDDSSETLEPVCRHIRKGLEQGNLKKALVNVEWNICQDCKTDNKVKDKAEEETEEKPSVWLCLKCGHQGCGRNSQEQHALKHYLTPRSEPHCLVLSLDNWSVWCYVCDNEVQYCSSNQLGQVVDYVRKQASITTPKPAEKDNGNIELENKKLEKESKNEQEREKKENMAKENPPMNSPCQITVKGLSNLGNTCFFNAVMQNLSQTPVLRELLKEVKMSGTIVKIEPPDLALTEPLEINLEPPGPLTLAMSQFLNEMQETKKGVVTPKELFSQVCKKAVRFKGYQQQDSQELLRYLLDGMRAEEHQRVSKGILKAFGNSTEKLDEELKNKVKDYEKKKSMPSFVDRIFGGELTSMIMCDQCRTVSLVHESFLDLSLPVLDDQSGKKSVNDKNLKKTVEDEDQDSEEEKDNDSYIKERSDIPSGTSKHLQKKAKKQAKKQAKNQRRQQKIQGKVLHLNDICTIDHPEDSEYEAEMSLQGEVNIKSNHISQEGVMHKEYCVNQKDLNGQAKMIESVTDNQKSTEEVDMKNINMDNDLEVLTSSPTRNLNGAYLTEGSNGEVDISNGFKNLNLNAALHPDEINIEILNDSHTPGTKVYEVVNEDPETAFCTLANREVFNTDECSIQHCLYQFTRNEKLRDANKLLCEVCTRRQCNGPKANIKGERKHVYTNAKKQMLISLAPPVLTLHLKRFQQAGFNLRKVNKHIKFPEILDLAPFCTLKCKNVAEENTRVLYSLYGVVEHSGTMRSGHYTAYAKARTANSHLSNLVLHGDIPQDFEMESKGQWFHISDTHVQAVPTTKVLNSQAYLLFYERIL
# Sequence of UCHL1 (P09936 whole entry, looked up): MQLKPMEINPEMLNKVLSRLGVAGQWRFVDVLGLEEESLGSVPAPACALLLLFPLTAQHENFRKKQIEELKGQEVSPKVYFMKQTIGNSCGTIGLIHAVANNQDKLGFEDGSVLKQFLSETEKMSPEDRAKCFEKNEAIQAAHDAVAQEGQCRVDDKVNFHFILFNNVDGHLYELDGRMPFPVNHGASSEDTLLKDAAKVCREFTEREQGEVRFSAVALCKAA
# Sequence of USP10 (Q14694 whole entry): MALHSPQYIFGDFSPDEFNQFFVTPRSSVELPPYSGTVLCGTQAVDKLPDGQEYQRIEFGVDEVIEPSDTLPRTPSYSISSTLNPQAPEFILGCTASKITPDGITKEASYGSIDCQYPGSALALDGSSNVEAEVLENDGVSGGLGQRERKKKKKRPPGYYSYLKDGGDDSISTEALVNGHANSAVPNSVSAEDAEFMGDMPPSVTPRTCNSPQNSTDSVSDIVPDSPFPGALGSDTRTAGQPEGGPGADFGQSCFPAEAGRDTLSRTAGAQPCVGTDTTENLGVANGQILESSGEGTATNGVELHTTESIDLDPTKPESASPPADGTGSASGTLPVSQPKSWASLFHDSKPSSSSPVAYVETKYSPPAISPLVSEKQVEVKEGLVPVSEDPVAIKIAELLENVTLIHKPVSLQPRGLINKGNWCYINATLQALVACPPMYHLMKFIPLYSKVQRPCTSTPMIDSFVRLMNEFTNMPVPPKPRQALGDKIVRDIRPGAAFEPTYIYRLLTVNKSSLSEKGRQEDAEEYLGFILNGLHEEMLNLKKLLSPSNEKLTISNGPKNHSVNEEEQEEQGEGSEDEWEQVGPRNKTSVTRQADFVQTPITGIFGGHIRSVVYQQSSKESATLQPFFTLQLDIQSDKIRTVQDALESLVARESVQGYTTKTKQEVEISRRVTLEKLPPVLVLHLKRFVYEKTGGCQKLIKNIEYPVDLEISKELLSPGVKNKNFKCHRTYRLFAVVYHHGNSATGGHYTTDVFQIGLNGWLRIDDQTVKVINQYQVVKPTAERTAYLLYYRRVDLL
structure (smiles),measurement,setting,value
Cc1cc(NC(=O)CCl)n(-c2ccccc2)n1,log2 ratio of Biotin-Ahx-Ub-VS probe labelling,[1],-0.0228
same,log2 ratio of Biotin-Ahx-Ub-VS probe labelling,[2],-0.528
same,log2 ratio of Biotin-Ahx-Ub-VS probe labelling,[3],0.173
same,log2 ratio of Biotin-Ahx-Ub-VS probe labelling,[4],0.00596
same,log2 ratio of Biotin-Ahx-Ub-VS probe labelling,[5],-1.18 (active)
same,log2 ratio of Biotin-Ahx-Ub-VS probe labelling,[6],0.614
same,log2 ratio of Biotin-Ahx-Ub-VS probe labelling,[7],-0.0207
same,log2 ratio of Biotin-Ahx-Ub-VS probe labelling,[8],-0.234
same,log2 ratio of Biotin-Ahx-Ub-VS probe labelling,[9],-0.2
same,log2 ratio of Biotin-Ahx-Ub-VS probe labelling,[10],-0.321
